Assay outcomes (PubChem BioAssay)
Pf Dd2 growth: inhibitors of Plasmodium falciparum Dd2 growth; P. falciparum Dd2 growth, SYBR Green, 72 h; Potency, µM (highest dose often 28.9 µM), without a hit: at the highest dose activity, negative = inhibition, usual class: inhibitors; 120,000 tested, 4.3% active; AID 1347417; active = well fitted inhibition curve with a large enough effect;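 also: plate controls were DMSO vehicle for no effect and reference drug for full effect; nearly all actives have a fitted effect of over 65% in size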
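Readout: SYBR Green fluorescence, 485 nm excitation, 535 nm emission, after ~16 h lysis at 37C. Before that, Dd2-infected red cells (2.5% hematocrit) grew 72 h with compound, 29 uM top final concentration.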
* = called active by the depositor; [ ] = another dose, or the depositor's remark. The full list was thinned out, with hits kept by preference. Potency is read from the fitted curve at half-maximal effect.

What do the screens show for `COc1ccc(-c2cc(C[C@H]3CNCC[C@H]3CC(=O)Nc3nccs3)no2)cc1`?
Pf Dd2 growth: -6.7%[44.1 µM]

How did COc1ccc(-c2ccc3c(c2)C(=O)N2CC[C@H](NS(=O)(=O)c4cccs4)[C@H]2C(=O)N3)cc1 do in these assays?
Pf Dd2 growth: 11.2µM*

How did COc1ncccc1-c1cnc2[nH]cc(CC(=O)Nc3ccccc3)c2c1 do in these assays?
Pf Dd2 growth: inactive

Results for Cc1ccc(-c2nccc(N3CCC(O)C3)n2)c(C)c1 (stereo unspecified) ?
Pf Dd2 growth: -9.2%

Results for CN(C)C(=O)c1cccnc1OC1CCN(C(=O)Nc2ccc(Cl)cc2F)C1 (stereo unspecified) ?
Pf Dd2 growth: 15.3%

How did O=C(c1cc2c(Cl)nc3ccccc3c2s1)N1CCCCC1 do in these assays?
Pf Dd2 growth: 11.5%

How did CC(C)C(=O)Nc1ccc(C2(C(=O)N(C)C)CCC2)cc1 do in these assays?
Pf Dd2 growth: 5.4%

Results for O=C(C1CCOCC1)N1CCCC(CCc2ccc(F)c(F)c2)C1 (stereo unspecified) ?
Pf Dd2 growth: -3.7%

How did CCOc1ccc2[nH]c(=O)c(CN(C)CC3CCN(C)C3)cc2c1 (stereo unspecified) do in these assays?
Pf Dd2 growth: -7.6%

Results for CCC[C@@H]1CN(c2cc(OC)nc(N)n2)C[C@H]1C(=O)O ?
Pf Dd2 growth: -8.8%

How did COc1ccc(CCC(=O)N2CCC(Cc3nc(-c4ccc(F)cc4)no3)CC2)cc1 do in these assays?
Pf Dd2 growth: -22.6%

How did COc1ccc(CCNC(=O)c2cc3c(N4CCCC4)nc(C)cn3n2)cc1OC do in these assays?
Pf Dd2 growth: inactive

How did CCc1noc(-c2nc(-c3ccc4c(c3)OCO4)no2)n1 do in these assays?
Pf Dd2 growth: inactive

What do the screens show for `CN1CCCCC(CC(=O)Nc2ccc(N3CCOCC3)cc2)C1=O` (stereo unspecified)?
Pf Dd2 growth: 15.9%

Results for CCC1(CO)CCCN(C(=O)CCc2ccc3c(c2)OCO3)C1 (stereo unspecified) ?
Pf Dd2 growth: -12.0%

How did O=C1c2cnc(-c3ccc(CO)cc3)nc2OCCN1Cc1ccc(F)cc1F do in these assays?
Pf Dd2 growth: -40.9%[44.1 µM]

Results for COc1ccc(-c2noc([C@@H](C)NC(=O)C3CCCCC3)c2C(=O)O)cc1 ?
Pf Dd2 growth: inactive

What do the screens show for `O=C(O)C1=NOC2CN(C(=O)C3CCCCC3)CC12` (stereo unspecified)?
Pf Dd2 growth: -7.2%[44.1 µM]

How did O=C(NCCc1ccccc1)C1CCCN(C2CCN(Cc3ccccc3F)CC2)C1 (stereo unspecified) do in these assays?
Pf Dd2 growth: inactive

How did O=C(CCn1cnc2ccccc21)N1CCn2nc(Cc3ccccc3)cc2C1 do in these assays?
Pf Dd2 growth: -15.2%

Results for COCCOC1CN(C2CCN(C(=O)NC(C)C)CC2)C12CCCCC2 (stereo unspecified) ?
Pf Dd2 growth: inactive

Results for Cn1ccc(C(=O)N2CCC3(CC2)OC(=O)N(Cc2ccccc2)C3(C)c2ccccc2)n1 (stereo unspecified) ?
Pf Dd2 growth: inactive

What do the screens show for `C[S+](=O)([O-])c1ccc(-c2nccc3c(=O)cc(-c4cccnc4)oc23)cc1`?
Pf Dd2 growth: -7.7%[44.1 µM]

Results for O=C(Cc1ccccc1F)N1CCC(c2nc3c(nnn3Cc3cccc(Cl)c3)c(=O)[nH]2)CC1 ?
Pf Dd2 growth: 10µM*

How did Cc1noc(CN(C)C(=O)c2ccc(S(=O)(=O)NCCO)cc2)n1 do in these assays?
Pf Dd2 growth: -11.8%

Results for CC(=O)NCC1(COc2cccnc2)C[C@@H](O)[C@@H](O)C1 (stereo partly specified) ?
Pf Dd2 growth: 36.5%[44.1 µM]

How did COC(=O)c1c(NC(=O)c2ccc(S(=O)(=O)N3CCCCC3C)cc2)sc2c1CCN(C(C)C)C2 (stereo unspecified) do in these assays?
Pf Dd2 growth: 11.2µM*

How did CC(=O)N1CCC(N2C[C@H](O)C[C@H]2c2nc(-c3ccccn3)no2)CC1 do in these assays?
Pf Dd2 growth: -21.3%[44.1 µM]

Results for COc1ccc(-c2nc(CSCC(=O)N3CCN(c4cccc(C)c4C)CC3)c(C)o2)cc1OC ?
Pf Dd2 growth: 10µM*

How did CN(C)c1ncnc2sc3c(c12)CCN(Cc1ccncc1)C3 do in these assays?
Pf Dd2 growth: inactive

Results for Cc1ccsc1C(=O)N1CCC2(CC1)N(C)C(=O)CS2(=O)=O ?
Pf Dd2 growth: 27.7%

How did CC(=O)c1sc2c(c1C)c(=O)n(-c1ccc(Cl)cc1)c(=O)n2Cc1cc(=O)n2cc(Cl)ccc2n1 do in these assays?
Pf Dd2 growth: 1.26µM*

Results for COc1ccc(C2Cn3cnc(C(=O)N4CCC(C(=O)NCC5CCCCC5)CC4)c3CO2)cc1 (stereo unspecified) ?
Pf Dd2 growth: -19.2%

Results for O=C(c1cccnc1)N1CCC(Oc2cccc(F)c2)C1 (stereo unspecified) ?
Pf Dd2 growth: -15.7%

What do the screens show for `O=C(NCc1ccc(F)cc1)C1CCN(C(=O)c2ncn3c2COC(c2ccccc2)C3)CC1` (stereo unspecified)?
Pf Dd2 growth: inactive

Results for Cc1cccc(NC(=O)c2ccc(Cn3nc(N4CCN(c5ccccc5)CC4)ccc3=O)o2)c1C ?
Pf Dd2 growth: 11.2µM*

How did Cc1cc(N2CCC3(CCCN(C)C3=O)C2)c2ccccc2n1 (stereo unspecified) do in these assays?
Pf Dd2 growth: 26.6%

How did Cc1noc(C)c1S(=O)(=O)N1CC(N(CC(C)C)C2CCOCC2)C1 do in these assays?
Pf Dd2 growth: -25.1%

What do the screens show for `Cn1ccc(CN2CCn3c(nn(-c4ccc(F)cc4F)c3=O)C2)c1`?
Pf Dd2 growth: 8.91µM*

How did COc1ccc(CNC(=O)[C@@H]2Cc3nc[nH]c3CN2Cc2ccc(Cl)cc2)cc1 do in these assays?
Pf Dd2 growth: 12.6µM*

Results for COCCO[C@H]1C(=O)N(C2CCN(Cc3c[nH]c4ccccc34)CC2)[C@H]1c1ccncc1 ?
Pf Dd2 growth: inactive

What do the screens show for `O=C1Nc2ccccc2CC12CCCN2Cc1ccc(Cl)cc1` (stereo unspecified)?
Pf Dd2 growth: 6.4%

How did CCN1CCN(CCCNC(=O)c2cnn(-c3ccc(OC)cc3)c2C2CCN(C(=O)OC(C)(C)C)CC2)CC1 do in these assays?
Pf Dd2 growth: -24.9%

How did O=C(NCc1cccc(Cl)c1)c1nnn2c1COC(c1ccc(Cl)cc1)C2 (stereo unspecified) do in these assays?
Pf Dd2 growth: inactive

What do the screens show for `COc1ccc(C2CC(=O)c3c([nH]c(C(=O)OC4CCCCCC4)c3C)C2)cc1OC` (stereo unspecified)?
Pf Dd2 growth: 10µM*

Results for COc1ccc(C(=O)N2CCCCCCNC(=O)[C@@H]3CCC[C@@H]32)c(OC)c1 ?
Pf Dd2 growth: -14.1%

How did NCC(=O)N1Cc2ccccc2CC2(CCCN(CC3CCCC3)C2)C1 (stereo unspecified) do in these assays?
Pf Dd2 growth: 7.94µM*

How did COC1CCC12CCN(C(=O)c1ccc3cc[nH]c3c1)CC2 (stereo unspecified) do in these assays?
Pf Dd2 growth: -18.5%

Results for O[C@@H]1CCN(c2nccc(C3(c4ccccc4Cl)CCNCC3)n2)C1 ?
Pf Dd2 growth: -17.2%

Results for COc1ccc(Cl)cc1NC(=O)c1c(NCc2cccnc2)sc2c1CCC(C)C2 (stereo unspecified) ?
Pf Dd2 growth: 8.91µM*

Results for O=C(CSc1nc2c([nH]c3ccccc32)c(=O)n1-c1ccc(F)cc1)N1CCCCC1 ?
Pf Dd2 growth: 17.3%

How did CN1CCC(C(=O)N2CCC3(CC2)OC(=O)N(Cc2ccccc2F)C3(C)c2ccccc2)CC1 (stereo unspecified) do in these assays?
Pf Dd2 growth: 5.62µM*

Results for Cc1ccc(C)c(Cn2nnc(C(=O)NCc3ccc(Cl)cc3Cl)c2N)c1 ?
Pf Dd2 growth: 4.47µM*
